Most compounds without a hit are left out; they make up all but 0.96% or so of the library.
TNAP act DEA = activates human TNAP at intermediate phosphate acceptor concentration; P05186; 64,000 tested, under 10 active; activation factor at 20 µM; purified TNAP, CDP-star luminescence, 100 mM DEA, 30 min; active compounds read high; scale: 0 levamisole-inhibited, 1 vehicle-only enzyme;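 active means activation factor of at least 2 at 20 µM, relative to controls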
Mac1 fbg inh = blocks human CD11b/CD18 adhesion to fibrinogen; P05107+P11215; K562 CD11b/CD18 adhesion to fibrinogen, ATPlite luminescence; Mn2+ added to activate the integrin; inhibition, % at 10 µM; 93,000 tested, 0.54% active; AID 1497;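 active means primary inhibition of 50% or more at 10 µM, then 40% or more on retest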
Mac1 fbg enh = increases human CD11b/CD18 adhesion to fibrinogen. K562 CD11b/CD18 adhesion to fibrinogen, ATPlite luminescence. 93,000 tested, 0.07% active. activation, % at 10 µM. P05107+P11215;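 active means 10 µM primary screen giving 50% or more activity, confirmed by 40% or more on retest at that dose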
Phagocyt inh = blocks phagocytosis by macrophages | 110,000 tested, 0.07% active | inhibition, % at 5 µM | J774A.1 macrophage IgG-bead phagocytosis, imaging | AID 1029;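 active means inhibition above the mean of the plate negative controls plus 5 SD, cut at about 13% in these data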;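 further: phagocytic index as fraction of beads internalized from green versus red external bead signal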
FAK blocker = inhibitors of human focal adhesion kinase; Q05397; biochemical FAK kinase activity assay; inhibition, %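 (tested at 7 µM)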; 97,000 tested, 0.84% active; AID 727
Target sequence (Q05397 whole entry, looked up): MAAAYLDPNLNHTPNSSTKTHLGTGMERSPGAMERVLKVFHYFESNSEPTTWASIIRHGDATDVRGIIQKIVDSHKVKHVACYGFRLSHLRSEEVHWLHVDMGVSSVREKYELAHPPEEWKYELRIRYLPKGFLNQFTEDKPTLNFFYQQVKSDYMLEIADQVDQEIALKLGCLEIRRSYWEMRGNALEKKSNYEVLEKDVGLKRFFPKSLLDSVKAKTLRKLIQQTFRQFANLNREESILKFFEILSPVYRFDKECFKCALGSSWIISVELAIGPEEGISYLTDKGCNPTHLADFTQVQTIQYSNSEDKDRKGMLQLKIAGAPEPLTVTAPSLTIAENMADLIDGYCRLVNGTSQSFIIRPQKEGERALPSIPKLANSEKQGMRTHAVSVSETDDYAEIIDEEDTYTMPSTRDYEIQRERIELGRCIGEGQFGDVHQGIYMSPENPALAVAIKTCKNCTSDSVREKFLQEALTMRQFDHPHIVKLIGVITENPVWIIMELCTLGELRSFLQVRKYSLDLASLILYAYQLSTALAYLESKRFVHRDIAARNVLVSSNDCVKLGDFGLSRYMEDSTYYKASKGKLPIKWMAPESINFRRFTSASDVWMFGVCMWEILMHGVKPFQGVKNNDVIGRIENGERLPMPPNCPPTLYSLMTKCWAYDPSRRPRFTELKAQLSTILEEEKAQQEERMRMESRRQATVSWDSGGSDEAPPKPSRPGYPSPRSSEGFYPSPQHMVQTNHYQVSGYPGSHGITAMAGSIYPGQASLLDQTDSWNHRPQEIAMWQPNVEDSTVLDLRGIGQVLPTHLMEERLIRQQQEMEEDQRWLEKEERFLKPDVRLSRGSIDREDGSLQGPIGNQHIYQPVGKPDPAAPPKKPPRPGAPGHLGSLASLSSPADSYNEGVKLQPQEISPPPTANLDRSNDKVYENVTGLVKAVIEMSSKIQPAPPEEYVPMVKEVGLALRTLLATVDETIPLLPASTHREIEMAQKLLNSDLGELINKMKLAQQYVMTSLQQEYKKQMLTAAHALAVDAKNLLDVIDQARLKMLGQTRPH
FAK inh conf = confirmation of human focal adhesion kinase (FAK) inhibitors; inhibition, % at 7 µM; 750 tested, 28% active; shares compounds with FAK blocker; FAK kinase biochemical inhibition assay
Each line names hits and unclear results; the compound was inactive in the other large screens (follow-up assays come after a bar, where shown). Unless noted, no stated cut-off is given here; in the data, active means inhibition above about 19%; inactive means the rest.

Nc1ncnc2nc(SCc3ccccc3)[nH]c12	FAK blocker 38 | FAK inh conf inactive
COc1ccc(/C=N/NC(=O)Nc2cccc3nsnc23)c(OC)c1	FAK blocker 26 (no result: TNAP act DEA) | FAK inh conf inactive
COc1ccc2c(c1)[nH]c1c(N3CCN(Cc4ccc5c(c4)OCO5)CC3)ncnc12	Mac1 fbg inh 83, FAK blocker 25 | FAK inh conf inactive
CC(Sc1nnc(Cc2cccs2)n1C1CCCCC1)C(N)=O (centres undefined)	FAK blocker 26 (no result: TNAP act DEA) | FAK inh conf inactive
Cc1ccc(NC(=O)C2CCCN2S(=O)(=O)c2ccc(F)cc2)c(C)c1 (centres undefined)	none
O=C(NCc1ccc2c(c1)OCO2)c1cc2ccccc2o1	none (no result: TNAP act DEA)
CCN(CC)c1ccc2cc(-c3nc4ccccc4[nH]3)c(=O)oc2c1	FAK blocker 53 | FAK inh conf 31
CC1(C)COC(c2ccc(F)c([N+](=O)[O-])c2)=N1	none (no result: TNAP act DEA, FAK blocker)
Clc1ccc2[nH]cc(-c3nnnn3-c3ccccc3)c2c1	FAK blocker 33 (no result: TNAP act DEA, Mac1 fbg inh, Mac1 fbg enh, Phagocyt inh) | FAK inh conf 20
CC(C)CNC(=O)c1ccccc1NC(=O)CCSc1ccccc1	none (no result: TNAP act DEA, FAK blocker)
Cc1ccc(-c2onc3ccc(C4(C)OCCO4)cc23)cc1	none (no result: TNAP act DEA)
C/C(=N\NC(=O)c1[nH]c2c([N+](=O)[O-])cc(C)cc2c1-c1ccccc1)c1cccnc1	FAK blocker 20 (no result: TNAP act DEA) | FAK inh conf inactive
CCOc1cc(CNc2ccc(O)cc2)cc(Br)c1OCc1ccccc1F	FAK blocker 22 (no result: TNAP act DEA) | FAK inh conf inactive
COc1ccc(CN(C(=S)Nc2ccccc2)C2CC(=O)N(c3ccccc3)C2=O)cc1 (centres undefined)	none (no result: TNAP act DEA, FAK blocker)
Cc1nc2c(ccc3nc(NC(=O)c4ccc5c(c4)OCCO5)sc32)s1	Mac1 fbg inh 67, FAK blocker 24 | FAK inh conf inactive
O=c1c(O)c(-c2cccs2)oc2ccccc12	FAK blocker 23 | FAK inh conf inactive
CCOC(=O)Cc1[nH]nc2c1C(c1cc(OC)ccc1OC)C(C#N)=C(N)O2 (centres undefined)	FAK blocker 25 | FAK inh conf inactive
COc1ccc(C2OC(=O)CC2C(=O)NC2CCCC(C)C2C)cc1OC (centres undefined)	none (no result: TNAP act DEA, Phagocyt inh)
COc1cccc(Nc2ncnc3nc[nH]c23)c1	FAK blocker 23 (no result: TNAP act DEA) | FAK inh conf inactive
O=C1NCCc2c1[nH]c1c(Cl)ccc(Cl)c21	FAK blocker 73 | FAK inh conf 62
Oc1ccc(Br)cc1/C=N/N1CCCCC1	none (no result: TNAP act DEA, Mac1 fbg inh, Mac1 fbg enh, FAK blocker)
CCC(C)NS(=O)(=O)c1ccc(NC(=O)c2c(-c3ccccc3)noc2C)cc1 (centres undefined)	none
O=S(=O)(c1ccc(Oc2ccc(-c3nnco3)cc2)nc1)N1CCC(Cc2ccccc2)CC1	FAK blocker 19 (no result: Phagocyt inh) | FAK inh conf inactive
COc1ccc(OC)c(NS(=O)(=O)Cc2ccccc2)c1	FAK blocker 46 | FAK inh conf 32
CCOc1cc(NC(=S)Nc2ccccc2OC)c(OCC)cc1NC(=O)c1ccccc1C	none (no result: TNAP act DEA, Mac1 fbg inh, Mac1 fbg enh, Phagocyt inh)
Cc1ccc2[nH]c3c(N4CCN(Cc5ccc6c(c5)OCO6)CC4)ncnc3c2c1	Mac1 fbg inh 91, FAK blocker 38 | FAK inh conf inactive
CN1C(=O)C2(OCC(COc3ccc(Cl)cc3)O2)c2ccccc21 (centres undefined)	none
Cc1ccc2c(c1)CCCN2C(=O)c1ccoc1C	none (no result: FAK blocker)
O=C1Nc2ccccc2C12OCC(COc1ccc(Cl)cc1)O2 (centres undefined)	FAK blocker 20 | FAK inh conf inactive
CCCCN1CNC(=S)N(c2ccc(C(=O)OCC)cc2)C1	none (no result: TNAP act DEA, Phagocyt inh, FAK blocker)
O=C(CSc1nnc(-c2ccc(O)cc2)n1Cc1ccco1)N1CCc2ccccc2C1	none
N#C/C(=N\Nc1c(Cl)cccc1Cl)C(=O)NN	FAK blocker 45 (no result: TNAP act DEA) | FAK inh conf 33
CCN(CC)C(=O)CSc1nnc(CCCCCNC(=O)OC(C)(C)C)o1	none
CN(C)c1ccc(/C=C(/NC(=O)c2ccccc2)C(=O)N/N=C/c2ccc([N+](=O)[O-])c(O)c2)cc1	FAK blocker 20 (no result: TNAP act DEA) | FAK inh conf inactive
O=C1NC(=S)N/C1=C/c1cc([N+](=O)[O-])ccc1O	none (no result: TNAP act DEA)
COC(=O)C1=C(C)Nc2c(c(=O)n(C)c(=O)n2C)C1c1cccs1 (centres undefined)	FAK blocker 19 | FAK inh conf inactive
CCOC(=O)C1=C(C)NC(SCC(=O)Nc2cc(C)on2)=C(C#N)C1c1cccs1 (centres undefined)	none
CCOC(=O)NC(=O)/C(C#N)=N/Nc1c(F)cccc1F	none (no result: TNAP act DEA)
Cc1ccc(CSCC(=O)N/N=C/c2ccc(OCC(=O)Nc3ccc(C)cc3)cc2)cc1	FAK blocker 26 (no result: TNAP act DEA) | FAK inh conf inactive
NNC(=O)[C@@H]1C[C@@H]1c1ccccc1	none (no result: TNAP act DEA, Mac1 fbg inh, Mac1 fbg enh, FAK blocker)
Cc1ccccc1NC1=C/C(=N\S(=O)(=O)c2cccs2)c2ccccc2C1=O	FAK blocker 42 (no result: TNAP act DEA) | FAK inh conf 32
CCOC(=O)c1cnc2ccc(C(=O)OC)cc2c1Nc1ccc2c(c1)OCCO2	FAK blocker 36 (no result: TNAP act DEA, Mac1 fbg inh, Mac1 fbg enh, Phagocyt inh) | FAK inh conf inactive
COc1ccc(/C=N/NC(=O)COc2cc(C)cc(C)c2)cc1COC(C)=O	none (no result: TNAP act DEA, Mac1 fbg inh, Mac1 fbg enh, FAK blocker)
COCc1c(C(=O)N2CCN(c3ccc(C(F)(F)F)cn3)CC2)oc2ccccc12	none (no result: TNAP act DEA)
Cc1n[nH]c(C)c1S(=O)(=O)N(CC(=O)NC1CCCC1)c1ccc(C(C)C)cc1	none
CCC(C)NC(=O)c1ccc([N+](=O)[O-])c(Cl)c1 (centres undefined)	none (no result: TNAP act DEA, FAK blocker)
Cc1ccc(-c2onc3ccc(C=O)cc23)cc1	FAK blocker 22 (no result: TNAP act DEA) | FAK inh conf 30
CCOc1ccc(N=C2NC(=O)S/C2=C\c2ccc(Cl)cc2)cc1	FAK blocker 33 (no result: TNAP act DEA) | FAK inh conf 51
Cn1c(CSc2nc3ccccc3s2)nnc1SCC(=O)NCCCN1CCOCC1	none (no result: TNAP act DEA, Mac1 fbg inh, Mac1 fbg enh, Phagocyt inh)
CC(=NCCN1CCN(C(C)=C2C(=O)c3ccccc3C2=O)CC1)C1=C(O)CC(C)(C)CC1=O	none (no result: TNAP act DEA, Mac1 fbg inh, Mac1 fbg enh, FAK blocker)
CCOc1cc(/C=N/NC(N)=O)cc(Br)c1OCc1ccccc1F	none (no result: TNAP act DEA, Mac1 fbg inh, Mac1 fbg enh, FAK blocker)
CCOc1ccc(/C=C\C(C)=N\O)cc1	FAK blocker 20 (no result: Mac1 fbg inh, Mac1 fbg enh, Phagocyt inh) | FAK inh conf inactive
CCCCc1ccc(Nc2ncnc3nc[nH]c23)cc1	none
CCOC(=O)c1sc(=S)n(-c2ccc(Cl)cc2)c1SC	none (no result: TNAP act DEA, Mac1 fbg inh, Mac1 fbg enh, Phagocyt inh)
Cc1ccc2[nH]c3c(N4CCCCCC4)ncnc3c2c1	FAK blocker 42 | FAK inh conf inactive
O=C(Nc1cccc(Cl)c1)ON=C1c2ccccc2-c2ccccc21	FAK blocker 39 (no result: TNAP act DEA) | FAK inh conf inactive
COc1cc(/C=N/NC(=O)Nc2cccc3nsnc23)cc(OC)c1OC	none (no result: TNAP act DEA)
COC(=O)c1ccc2c(=O)n(CCN3CCOCC3)c(SCC(=O)NC3CCCCC3)nc2c1	none (no result: Mac1 fbg inh, Mac1 fbg enh, Phagocyt inh, FAK blocker)
O=C(NCCO)c1cccc(Nc2nc(-c3ccccc3)c3cc(Cl)ccc3n2)c1	FAK blocker 33 (no result: TNAP act DEA, Mac1 fbg inh, Mac1 fbg enh, Phagocyt inh) | FAK inh conf inactive
O=C(CCS(=O)(=O)c1ccccc1)Nc1nc2c(s1)COc1ccccc1-2	none
CCOC(=O)C(NC(C)=O)(Nc1ccc(S(=O)(=O)Nc2cc(C)nc(C)n2)cc1)C(F)(F)F (centres undefined)	none

Screening results: PubChem BioAssay, several laboratories
